PubChem BioAssay AID1852 (Sanford-Burnham Center for Chemical Genomics, 2009)
Among all 2,500 compounds or so, about 1,100 (44%) were called active. So high a share suggests a set chosen from earlier hits. This is one part of the list. Unmarked numbers belong to inactive results.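 Rule for the calls: active = inhibition above 50% at 4 µM in the single-point screen; inactive = inhibition of 50% or less.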

test: blockers of TNF-a NF-kB luciferase induction – cell-based, HEK293T NF-kB-Luc, luminescence, selectivity assay for NOD1/NOD2 signaling inhibitor project, primary screen (AID 1852); details: TNF-a induced, 14 h, at 4 µM, stronger effect = higher value

| SMILES | inhibition |
| --- | --- |
| Cc1cc(N/N=C/c2ccccc2[N+](=O)[O-])nc(-n2nc(C)cc2C)n1 | 1.1% |
| O=C(c1cnn(C(=O)c2ccc(O)cc2)c1)c1ccccc1O | 9.9% |
| N=C1SCC(=O)N1c1ncc(Cc2ccc(F)cc2)s1 | 109% (active) |
| N#Cc1cccc(NC(=O)Cn2cnc(S(=O)(=O)N3CCc4ccccc43)c2)c1 | 8.2% |
| COc1ccccc1[C@@H]1C(c2cccc(C)c2)=NN(c2ccccc2)[C@H]1C(=O)N1CCOC1=O | -11.7% |
| COc1ccc(/C=C/C(O)=C2/C(=O)N(C)C3(C)CC2c2ccccc2O3)cc1 (centres undefined) | -8.9% |
| COc1ccc(-c2nnc(NC(=O)c3ccc(F)cc3)o2)cc1 | 102% (active) |
| COc1cccc(/C=N/NC(=O)c2c(C)nc3ccc(Cl)cn23)c1O | 46.8% |
| Cc1ccccc1-c1cc(C(=O)Nc2sc(C(=O)OC(C)C)c(C)c2C#N)c2ccccc2n1 | 94.3% (active) |
| COc1ccc(C2C(C(=O)N3CCOCC3)CCC(=O)N2c2ccc(OC)cc2)cc1 (centres undefined) | 17.2% |
| O=c1cc(C(F)(F)F)[nH]c2ccc(C(F)(F)F)cc12 | 73.1% (active) |
| CCCCCn1c(SCCc2ccccc2)nc2c1c(=O)[nH]c(=O)n2C | 31.3% |
| Cc1nn(Cc2ccccc2)c(Cl)c1C(=O)OC(C)C#N (centres undefined) | 40.7% |
| Cc1ccnc(NC(=O)Cc2ccc(-c3ccccc3)cc2)c1 | 48.8% |
| C=CCSc1nc2ccccc2n1C(=O)/C=C/c1ccc(OC)c(OC)c1 | 89.7% (active) |
| COc1cc(/C=C/C(=O)c2ccc(C)cc2)ccc1OCC#N | 19.5% |
| CC(C)N1C(=O)/C(=C/c2nc3ccccc3c(=O)n2-c2ccccc2)c2ccccc21 | 43.6% |
| O=C(Nc1ccc2nc3n(c(=O)c2c1)CCCCC3)c1cc([N+](=O)[O-])ccc1F | 37.4% |
| COc1ccc(Cc2nc3ccc(C(=O)N4CCN(C)C(C)C4)cc3o2)cc1OC (centres undefined) | 45.4% |
| CC(C(=O)N1CCN(c2ccccc2F)CC1)c1ccc([N+](=O)[O-])cc1 (centres undefined) | -32.5% |
| Cc1ccc2c(c1)c(/C=C/c1cc[n+](C)cc1)c(C)n2C | 24.2% |
| COc1cc(/C=C/c2ccc3cccc(O)c3n2)ccc1O | 105% (active) |

| SMILES | inhibition |
| --- | --- |
| O=C(c1ccccc1)c1ccc2nc(-c3ccc(NC(=O)c4ccccc4Br)cc3)[nH]c2c1 | 11.7% |
| COc1cc(/C=C2\COC/C(=C\c3cc(OC)c(OC)c(OC)c3)C2=O)cc(OC)c1OC | 106% (active) |
| O=C(O)CSc1cc(NS(=O)(=O)c2ccc(Cl)cc2)c2ccccc2c1O | 93.9% (active) |
| CCN1C(=O)/C(=C/c2nc3ccccc3c(=O)n2-c2ccccc2)c2ccccc21 | 40.6% |
| COc1ccc(OC)c(-c2csc(NC(=O)C3=NNC(=O)CC3)n2)c1 | 37.1% |
| O=C(c1ccc(Cl)cc1)C1CCCN(Cc2cnn(-c3ccccc3)c2)C1 (centres undefined) | 5.5% |
| N#CCc1ccc(NC(=O)c2ccc(CN3CCc4ccccc4C3)cc2)cc1 | 58.1% (active) |
| COc1ccc(Nc2nc(N)nc(CCl)n2)cc1 | 23.2% |
| Cc1ccc2c(c1)[nH]c1c(N3CCN(Cc4ccccc4)CC3)ncnc12 | 72.7% (active) |
| C/C(=N/NC(=S)Nc1cccc(C)c1)c1cccc([N+](=O)[O-])c1 | 6.4% |
| Cn1c(=O)c([N+](=O)[O-])c(N2CCN(Cc3ccc4c(c3)OCO4)CC2)c2ccccc21 | 18.3% |
| COc1cccc(/C=N/NC(=O)CNC(=O)/C=C\c2ccccc2)c1O | 82.6% (active) |
| Cc1cccc(CS(=O)(=O)c2ncc(Cl)c(C(=O)Nc3nnc(C(C)C)s3)n2)c1 | 84.2% (active) |
| CC1CCN(C(=O)c2ccc(S(=O)(=O)Cc3cc(F)ccc3F)c([N+](=O)[O-])c2)CC1 | 50.4% (active) |
| CC(C)(C)c1ccc(C(=O)O/N=C(\N)c2ccccn2)cc1 | 22.5% |
| COc1ccc(C(NC(C)=O)c2ccc3cccnc3c2O)c(OC)c1 (centres undefined) | 99.8% (active) |
| Cn1nnnc1Sc1ncnc2scc(-c3ccccc3)c12 | 22.8% |
| CC(C)CCNC(=O)c1cc(-c2ccncc2)nc2ccc(S(=O)(=O)N3CCOCC3)cc12 | 28.7% |
| COc1ccc(OC)c(CCNC(=O)C(C)n2nc(C)c3c(C)n(-c4ccc(C)cc4)nc3c2=O)c1 (centres undefined) | 49.3% |
| CCN(c1ccc(OC)cc1)c1ncnc2nc[nH]c12 | 86.3% (active) |
| O=C(Nc1nnc(-c2cccs2)o1)c1cccc(Oc2ccccc2)c1 | 103% (active) |
| O=C(N/N=C/c1ccc([N+](=O)[O-])o1)c1ccccc1NS(=O)(=O)c1cccs1 | 61.1% (active) |

| SMILES | inhibition |
| --- | --- |
| CC1CC(C)CN(C(=O)CSc2nc(Cc3cccs3)nc3ccccc23)C1 (centres undefined) | -34.3% |
| CCn1ccnc1CN1CCCC(C(=O)c2ccc3cc(OC)ccc3c2)C1 (centres undefined) | 39.3% |
| O=C(NN=C1c2ccccc2-c2ccccc21)c1cccc(Br)c1 | 21.6% |
| COc1cccc(NC(=O)CSc2nc3ccccc3c(=O)n2C)c1 | 12.1% |
| CCOC(=O)C1(Cc2ccccc2C)CCCN(C(=O)CN2C(=O)CSC2=O)C1 (centres undefined) | 31.1% |
| O=[N+]([O-])c1cccc(S(=O)(=O)Nc2nc3ccccc3nc2Nc2cccc(S(=O)(=O)N3CCCCC3)c2)c1 | 97.6% (active) |
| NC(=O)c1cc2ccncc2c2ccccc12 | 90.8% (active) |
| Cc1ccc2c(C(=O)CCl)c(C)[nH]c2c1 | 83.2% (active) |
| COc1ccc(-n2ncc(Cl)c(Cl)c2=O)cc1 | 78.2% (active) |
| CCCc1nnc(NC(=O)c2nc(S(=O)(=O)Cc3ccc(C)cc3)ncc2Cl)s1 | 94.4% (active) |
| N#CC1=C(N)C(C#N)(C#N)C(c2cccnc2)C2CC(c3ccccc3)CC=C12 (centres undefined) | 83.6% (active) |
| COc1ccccc1-c1cc(C(F)(F)F)nc(S(=O)(=O)CCCC(=O)N2CCCCC2C)n1 (centres undefined) | 66.8% (active) |
| CCSCCc1nnc(NC(=O)Nc2cccc(C(F)(F)F)c2)s1 | 7.5% |
| C=CCn1nc([N+](=O)[O-])nc1Sc1cccc2cccnc12 | 95.9% (active) |
| Cc1ccc(-c2csc(NC(=O)c3ccc4c(=O)n5c(nc4c3)CCCCC5)n2)cc1 | 97.1% (active) |
| S=C(NNc1ccnc2cc(Cl)ccc12)Nc1ccccc1Cl | 64.6% (active) |
| Cc1cc(C)cc(NC(=O)/C=C/c2ccc([N+](=O)[O-])s2)c1 | -10.2% |
| Cc1c(C)n(Cc2ccccc2)c2ncnc(Cl)c12 | 42.6% |
| COc1ccc(-c2nn(-c3ccccc3)cc2/C=N/NC(=O)c2ccc(Br)o2)cc1 | 94.1% (active) |
| Cc1nnc(N2CCCC(C(=O)Nc3cc(F)ccc3F)C2)c2nn(-c3ccccc3)c(C)c12 (centres undefined) | 95.7% (active) |
